Where “and” joins values, the source holds several entries; their conditions need not be identical. Equal values may be shown once. About 79,000 compounds went through this panel and 15% of them were active in at least one assay; those are over-represented in the sample as a whole. Some structures have more than one record in an assay (separate samples or runs), and their calls can disagree. Calls of active or inactive are those of the source. Rule as the data show it: active = growth inhibition above about 70%; inactive = the rest.
Key:
[1] = NCI Yeast Anticancer Drug Screen. Data for the rad50 strain (AID 155);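 also: 0% = growth of vehicle-only cultures of the same strain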; conditions: S. cerevisiae rad50 strain growth inhibition; at 50.0 µM; stronger effect = higher value
Outline: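 Growth of the mutant yeast was measured after compound exposure and referenced to vehicle-treated cultures.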

[2] = NCI Yeast Anticancer Drug Screen. Data for the mec2-1 strain (AID 157); conditions: S. cerevisiae mec2-1 strain, at 50.0 µM, stronger effect = higher value
Outline: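 Using mec2-1 yeast: add compound, measure growth, express inhibition versus vehicle-treated cultures.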

[3] = NCI Yeast Anticancer Drug Screen. Data for the sgs1 mgt1 strain (AID 161);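 also: 0% = growth of cultures given vehicle only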; conditions: S. cerevisiae sgs1 mgt1 strain, at 50.0 µM, stronger effect = higher value
Outline: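 Compounds are added to genetically altered yeast, and growth is compared with cultures given vehicle alone to give percent inhibition.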

[4] = NCI Yeast Anticancer Drug Screen. Data for the cln2 rad14 strain (AID 165);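 also: 0% = growth equal to vehicle treated cultures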; conditions: S. cerevisiae cln2 rad14 strain, at 50.0 µM, stronger effect = higher value
Outline: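 Yeast strain cln2 rad14, bearing defects in cell cycle control and DNA repair, serves as the test system; values reflect growth inhibition compared with vehicle.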

[5] = NCI Yeast Anticancer Drug Screen. Data for the bub3 strain (AID 167); conditions: S. cerevisiae bub3 mutant strain, at 50.0 µM, stronger effect = higher value
Outline: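 Whole-cell yeast assay. The mutant strain was incubated with compounds, and growth inhibition was determined by comparison with vehicle-treated cells.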

[6] = NCI Yeast Anticancer Drug Screen. Data for the mlh1 rad18 strain (AID 175); conditions: S. cerevisiae mlh1 rad18 strain growth inhibition; at 50.0 µM; stronger effect = higher value
Outline: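 Steps: expose repair-defective yeast to compound; measure growth; express inhibition against vehicle-treated controls.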

With CCOC(=O)CC1(O)C=CC(=O)C=C1 as the molecule, how does the growth inhibition [1] read?
The growth inhibition was 9.25% (inactive) and 14.2% (inactive).

And the growth inhibition [2]?
The growth inhibition was 0.5% (inactive) and -5.6% (inactive).

What about the growth inhibition [3] of the same molecule?
The growth inhibition was 0.55% (inactive) and -5.1% (inactive).

And the growth inhibition [4]?
Its growth inhibition is 15.1% (inactive) and 21.2% (inactive).

And the growth inhibition [5]?
The growth inhibition was 6.65% (inactive) and 22.9% (inactive).

What about the growth inhibition [6] of the same molecule?
The growth inhibition was -6.2% (inactive) and 36.4% (inactive).

For Cc1ccc(C(O)c2nnc(C(O)c3ccc(C)cc3)nn2)cc1 (centres undefined), which growth inhibition [1] is on record?
The growth inhibition was 11.2% (inactive) and 33.9% (inactive).

And the growth inhibition [2]?
The growth inhibition was 11.6% (inactive) and 29% (inactive).

What about the growth inhibition [3] of the same molecule?
Its growth inhibition is -3.55% (inactive) and 71% (active).

And the growth inhibition [4]?
Its growth inhibition is 9.45% (inactive) and 16.4% (inactive).

And the growth inhibition [5]?
The growth inhibition was 18.9% (inactive) and 21.2% (inactive).

What about the growth inhibition [6] of the same molecule?
Its growth inhibition is 18.8% (inactive) and 40.5% (inactive).

Which growth inhibition [1] does the source give for CN(C)CC1CCCC1=O (centres undefined) here?
Its growth inhibition is 7.15% (inactive) and 1.25% (inactive).

What about the growth inhibition [2] of the same molecule?
Its growth inhibition is -0.95% (inactive) and -7.1% (inactive).

What about the growth inhibition [3] of the same molecule?
The growth inhibition was 5.8% (inactive) and -22.7% (inactive).

And the growth inhibition [4]?
Its growth inhibition is 1.75% (inactive) and 8.6% (inactive).

And the growth inhibition [5]?
Its growth inhibition is -0.75% (inactive) and 8.25% (inactive).

What about the growth inhibition [6] of the same molecule?
The growth inhibition was 4.6% (inactive) and 11.3% (inactive).

With CSCCC(NC(=O)COc1ccc(Cl)cc1Cl)C(=O)O (centres undefined) as the molecule, how does the growth inhibition [1] read?
The growth inhibition was -21.3% (inactive) and 16.8% (inactive).

What about the growth inhibition [2] of the same molecule?
Its growth inhibition is -35.6% (inactive) and 60% (inactive).

And the growth inhibition [3]?
Its growth inhibition is -44.5% (inactive) and 34.2% (inactive).

What about the growth inhibition [4] of the same molecule?
The growth inhibition was 6.2% (inactive) and 7.2% (inactive).

And the growth inhibition [5]?
Its growth inhibition is -23.4% (inactive) and 30.6% (inactive).

And the growth inhibition [6]?
The growth inhibition was -33.3% (inactive) and 52.7% (inactive).

Which growth inhibition [1] does the source give for NCC(O)c1ccc(O)c(O)c1 (centres undefined) here?
Its growth inhibition is 38.8% (inactive) and 19.4% (inactive).

What about the growth inhibition [2] of the same molecule?
The growth inhibition was 39.9% (inactive) and -5.9% (inactive).

And the growth inhibition [3]?
Its growth inhibition is 30.9% (inactive) and -7.2% (inactive).

What about the growth inhibition [4] of the same molecule?
The growth inhibition was 19% (inactive) and -32.3% (inactive).

What about the growth inhibition [5] of the same molecule?
Its growth inhibition is 28.5% (inactive) and 13.4% (inactive).

And the growth inhibition [6]?
The growth inhibition was 44.6% (inactive) and 14.8% (inactive).

Which growth inhibition [1] does the source give for CC(=O)OCC(OC(C)=O)C(OC(C)=O)C(OC(C)=O)C(C=NN(C(C)=O)S(=O)(=O)c1ccc(/C=C2\NC(=O)NC2=O)cc1)OC(C)=O (centres undefined) here?
Its growth inhibition is 2.7% (inactive) and 15.3% (inactive).

And the growth inhibition [2]?
Its growth inhibition is 13.4% (inactive) and 0.65% (inactive).

What about the growth inhibition [3] of the same molecule?
The growth inhibition was 26.6% (inactive) and 11.7% (inactive).

And the growth inhibition [4]?
Its growth inhibition is 24.1% (inactive) and 30.6% (inactive).

And the growth inhibition [5]?
Its growth inhibition is -5.25% (inactive) and 7.15% (inactive).

And the growth inhibition [6]?
The growth inhibition was 25.8% (inactive) and 18.2% (inactive).

Which results are given for CC(=O)OCC1OC(n2c(=S)n(-c3ccc(C)cc3)c(=O)c3ccccc32)C(OC(C)=O)C(OC(C)=O)C1OC(C)=O (centres undefined)?
growth inhibition [1]: 2.2% (inactive) and 32% (inactive); growth inhibition [2]: 6.1% (inactive) and 18.4% (inactive); growth inhibition [3]: -11.1% (inactive) and 15.9% (inactive); growth inhibition [4]: 21% (inactive) and 21.2% (inactive); growth inhibition [5]: -6.65% (inactive) and 14.7% (inactive); growth inhibition [6]: -9.4% (inactive) and 4.9% (inactive)

Which growth inhibition [1] does the source give for Cc1cc(=O)[nH]c2ccccc12 here?
Its growth inhibition is 26.6% (inactive) and 14% (inactive).

What about the growth inhibition [2] of the same molecule?
Its growth inhibition is -6.3% (inactive) and -2.8% (inactive).

And the growth inhibition [3]?
The growth inhibition was -7.8% (inactive) and -30.9% (inactive).

What about the growth inhibition [4] of the same molecule?
The growth inhibition was 6.3% (inactive) and 21.8% (inactive).

What about the growth inhibition [5] of the same molecule?
The growth inhibition was 7.05% (inactive) and -10.1% (inactive).

And the growth inhibition [6]?
Its growth inhibition is 6.45% (inactive) and 12.5% (inactive).

Which growth inhibition [1] does the source give for C[S+](C)C here?
The growth inhibition was -5.65% (inactive) and -0.05% (inactive).

And the growth inhibition [2]?
The growth inhibition was -7.25% (inactive) and -2.1% (inactive).

What about the growth inhibition [3] of the same molecule?
The growth inhibition was -2.9% (inactive) and -2% (inactive).

What about the growth inhibition [4] of the same molecule?
The growth inhibition was 9.1% (inactive) and -10% (inactive).

And the growth inhibition [5]?
The growth inhibition was 4.4% (inactive) and -7.1% (inactive).

And the growth inhibition [6]?
The growth inhibition was -18.4% (inactive) and 12.5% (inactive).
